In PubChem BioAssay (NCI):
Compounds without any hit were thinned out: in the full panel of roughly 83,000, 20% have a hit.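 Cells were grown in 96-well plates and exposed to the test compound at a single concentration for 48 hours; results are reported as percent growth, with values below 10 considered active.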 A number with no mark means an inactive call. Active and inactive are the calls of the source.

System: UACC-62 melanoma
Assay: NCI-60 one-dose screen, 48 h (100 = growth as untreated, 0 = no growth, -100 = all killed)
Conditions: 10 µM unless noted

SMILES	growth [%]
CC(C)(C)OC(=O)N1CCN(CCn2cc(C(F)(F)F)c3c(Cl)ncnc32)CC1	55.4
Cc1cn(-c2cc(C(=O)Nc3cccc(-n4ccc5c(NC(=O)c6ccccc6)nccc54)c3)cc(C(F)(F)F)c2)cn1	27.1
Clc1ccc(OCc2nc(-c3ccccc3)n[nH]2)c(Cl)c1	95.6

System: LOX IMVI melanoma
Assay: as above
Conditions: 10 µM unless noted

SMILES	growth
Nc1ncnc2c1ncn2C1OC(COC(c2ccccc2)(c2ccccc2)c2ccccc2)C(O)C1O (stereo not drawn)	91.4%
O=C(Nc1ccc(-n2cc(-c3ccncc3)c(-c3ccc(O)c(Cl)c3)n2)cc1)c1cc(C(F)(F)F)cc(C(F)(F)F)c1	42.4%
CN1C(=O)C2(SCC(C(=O)NCC(=O)OC(C)(C)C)N2C(=O)C2CCCCC2)c2ccccc21 (stereo not drawn)	94.9%
CCC1S/C(=N\N=C(/C)c2cc3ccccc3o2)N(c2ccccc2)C1=O (stereo not drawn)	93.7%
CC(C)(C)OC(=O)NCc1cccc(N=C=S)c1	24.4%
CCOc1ccc(NC(=O)Nc2cc(C(C)C)ccc2C)cc1	71.2%
O=C(NCCNc1nccc(-c2c(-c3cccc(O)c3)nc3sccn23)n1)Nc1cccc(C(F)(F)F)c1	64.5%
C=C1c2c(Cl)ccc(O)c2C(O)=C2C(=O)[C@]3(O)C(O)=C(C(N)=O)C(=O)[C@@H](N(C)C)[C@@H]3[C@@H](O)[C@H]12	0.768% (active)
CCN(CC)CCN1C(=O)c2c(c3c4ccccc4[nH]c3c3[nH]c4ccccc4c23)C1=O	82.3%
O=C1OC(c2ccc(-c3ccccc3)cc2)=C/C1=C/C=C/c1ccccc1	99.3%
